Laboratory results: paper PMC12864922, “TDP-43 directly inhibits mRNA accumulation in neurites through modulation of mRNA stability”
Whole data set: some 9,900 sequences, median “r (bound/input frequency ratio)” near 0.7, cut for the highest 2% near 6.5. The sample holds the highest values, similar sequences and a random draw of the others, so the mix is not that of the screen.

B1: ENSMUSG00000031028.69|Tub|109:121;139:143 (ssRNA)
RNA: GGGAGUUCUACAGUCCGACGAUCGCUUCGAUAUCCGCAUGCUAUGGAGGUACAGAGGGAGAGGAAGCACAAGCCUGGCUGCUGUGGCUCAGCCAUCCACUCAGCCUACGAGUCAGAGACAGUGGGUGUCCCGGGAAGCAGGGGUACAGUGACACACACACAUACUACAGGGCACUCAAGCUCAUACUAGAAAAAGCUCUGGUGGUCAGCAGAAAGCACUCCCACUUCAAAAGGGCCCAUUAGGCCCAAAGGGGGUUAGGAGUGGUAGGGAUAGGUGCGUGGCAGGUCCCUGCUAGGAUUGCAGCUCUUGCGGUCGCACUAGUGUGGAAUUCUCGGGUGUCAAGG
B2: ENSMUSG00000028439.266|Fam219a|244:248 (ssRNA)
RNA: GGGAGUUCUACAGUCCGACGAUCGCUUCGAUAUCCGCAUGCUAUGCUGGUCUGGUCUGAGGGAGGAAAGCUGAGGCUGUAGCUCAGUGAGAUGGUGGCUCUCCCAUGGCUGAAGACAAGUGCAAGCAGAGAGAGCCUCAGGCUGCUGGGCCUCGGACCCACGAGCCUCCUCUCACUGAGCCAGUGCGGCCAGAGUGUCUCUCCUUCAGGCGCCCCACAUGCCAGCAUUUCCACCCUCUGGAUUCUCCUCACAUGUCACUCUCCAGGUGCCGGGGCCUAGAGUGGGCCACACAGAAGGAGGAGUCUCUUGCGGUCGCACUAGUGUGGAAUUCUCGGGUGUCAAGG
B3: ENSMUSG00000042529.487|Kcnj12 (ssRNA)
RNA: GGGAGUUCUACAGUCCGACGAUCGCUUCGAUAUCCGCAUGCUAGAUGUGCGUCUCACUGGCCUCUGCCUGCCUCUCCCGCCUGCGGAGCACUUACACUUCCUGGGGCCCCUGCAGCUGGACCAUGUACAGGGCUCCCUGGGGCUUGUCCUCAGGGGCAGAGAAGGACAUGGUGGCAGCAGCACUGAGAACAGGAGCAUGGCCUCUCUCAGACCCCAGGGCAGUCAUUCAGUCUUUUCCAUGGACACUCCCCACCGCUCCACAUACUGCCUCCGCCUCAUUCUUGGGCUCUUCCUGCCUUGCUGCUCUUGCGGUCGCACUAGUGUGGAAUUCUCGGGUGUCAAGG
B4: ENSMUSG00000004113.203|Cacna1b (ssRNA)
RNA: GGGAGUUCUACAGUCCGACGAUCGCUUCGAUAUCCGCAUGCUAGCAUCGUGGAUGAGGUACGGCCUCAGGAAGCAUCGGGUGGAUUGGGUGGGAGCUGCUCAGAGCAGCACGGGGGCUUGUGUCUUAGGGACAUUGACAGUGUCCAUCAGCAUGUCAGAGAAGCAGCUGUAGUGCCCGUGUUUCUCCCUGAGUCAUGGGUUCUGAAGAAGCCAGAGCGGCACAAUGCGUGCUUGCAUGAGGCACUUUCAGCCUUUUUAAAUCUGACUCUCAGGGAUGGGAUGCCUGCCAAGUAGGGUGUAAUCCUCUUGCGGUCGCACUAGUGUGGAAUUCUCGGGUGUCAAGG

Biological target: TDP-43 (Homo sapiens, UniProt Q13148 1-414)
Sequence (Q13148 whole entry): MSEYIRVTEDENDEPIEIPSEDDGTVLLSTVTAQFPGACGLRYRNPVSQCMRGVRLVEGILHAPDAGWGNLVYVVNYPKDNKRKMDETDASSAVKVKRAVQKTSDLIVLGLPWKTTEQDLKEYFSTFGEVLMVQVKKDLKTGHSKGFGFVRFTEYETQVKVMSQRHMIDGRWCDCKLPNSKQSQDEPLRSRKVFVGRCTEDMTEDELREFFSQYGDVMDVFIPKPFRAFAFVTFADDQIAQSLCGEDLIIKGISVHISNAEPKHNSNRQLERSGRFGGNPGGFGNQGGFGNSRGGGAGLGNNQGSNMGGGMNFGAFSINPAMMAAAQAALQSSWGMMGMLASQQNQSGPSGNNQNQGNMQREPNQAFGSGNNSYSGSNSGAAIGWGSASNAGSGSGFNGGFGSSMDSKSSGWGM
Assay: RNA Bind-n-Seq with designed 260-mer pool; 25 mM Tris-HCl, 150 mM KCl, 3 mM MgCl2, BSA (printed 500 mg/mL), 20 units/mL SUPERase IN; pH not stated; 500 nM RNA pool, 1 h, 4 C; TDP-43 5, 50, 500 nM; high values mean tight binding
Settings: protein: recombinant; tags: SBP (GST cleaved off with PreScission; pGEX-GST-SBP)
In short: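 Binding (R) is the ratio of each oligo's mapped-read-normalized abundance in the bound fraction to its abundance in the input. To obtain it, SBP-tagged recombinant TDP-43 (5, 50 or 500 nM) on streptavidin beads was incubated with 500 nM of an in vitro-transcribed 260-nt 3′ UTR oligo pool for 1 h at 4 °C in 25 mM Tris-HCl, 150 mM KCl, 3 mM MgCl2, BSA and SUPERase IN. The RNA retained after washing was released with biotin, then reverse transcribed, amplified by PCR and sequenced.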

Binder	binding signal
B1	0.841 R (bound/input frequency ratio)
B2	0.614 R (bound/input frequency ratio)
B3	0.428 R (bound/input frequency ratio)
B4	1.21 R (bound/input frequency ratio)
